From PMC4552634, “A New Set of Chemical Starting Points with Plasmodium falciparum Transmission-Blocking Potential for Antimalarial Drug Discovery” (PLoS ONE, 2015)
About 3,200 (25%) of roughly 13,000 compounds showed an effect of 50% or more. Some of the results follow.

The compounds below were run on P. falciparum stage V gametocytes. Conditions: 48 h, 5 µM; inhibitor.
Parameters: BacTiter-Glo ATP luminescence viability of purified stage V gametocytes in 384-well plates, per cent inhibition versus DMSO

Row | SMILES | % Inhibition [%]
1 | CC(=O)c1cccc(NC(=O)NC2CCN(c3ccnc(Nc4ccc(F)cc4)n3)C2)c1 (stereo not drawn) [TCMDC-133594] | -13.54
2 | O=C(Nc1cccc(-c2ccc(-c3nc4cc(C(F)(F)F)ccc4[nH]3)s2)c1)c1c[nH]cn1 [TCMDC-136934] | 63.59
3 | CC(C)(C)Oc1ccc(NC(=O)c2ccccc2O)cc1 [TCMDC-137700] | 29.92
4 | CN(C)CCNC(=O)N1CCCN(c2ncnc3cc(-c4ccccc4)sc23)CC1 [TCMDC-134389] | -9.14
5 | COc1ccc(NC(=O)Nc2ccc(C)c(-c3ccc(C(=O)Nc4ccncc4)cc3)c2)cc1 [TCMDC-133705] | 11.61
6 | COc1cc([N+](=O)[O-])ccc1NC(=O)Nc1ccc(OC(F)(F)F)cc1 [TCMDC-125388] | 60.01
7 | C=CCn1c(=N)n(CC(O)c2ccc(Cl)c(Cl)c2)c2ccccc21 (stereo not drawn) [TCMDC-125726] | 57.07
8 | CCNc1cc(C(=O)N[C@@H](Cc2ccc(Cl)cc2)[C@H](O)CNC2CCCCC2)cc(N2CCCCS2(=O)=O)c1 [TCMDC-135201] | 29.54
9 | CN1CCN(c2ccnc3cc4c(cc23)N(Cc2ccccc2)CC4)CC1 [TCMDC-139341] | -3.615
10 | CCCCCCc1c(C)[nH]c2cc(OC)ccc2c1=O [TCMDC-138010] | 73.98
11 | CCOc1cc(C)ccc1C1CCN(CCN2CCC(CNC(=O)c3ccc(-c4ccc(C(F)(F)F)cc4)cc3)CC2)CC1 [TCMDC-138805] | 96.77
12 | Cc1ccc(Nc2nccc(Nc3ccc4c(C)[nH]nc4c3)n2)cc1F [TCMDC-138542] | -63.2
13 | CN1CC=C(c2c[nH]c3ccc(Oc4ccccc4)cc23)CC1 [TCMDC-138966] | 12.83
14 | O=C(NC1CCN(CCN2CCC(c3c[nH]c4ccccc34)CC2)CC1)c1ccc(-c2ccc(C(F)(F)F)cc2)cc1 [TCMDC-138845] | 66.39
15 | COc1cc2c(cc1OC)CC(NCCCCCCNCCc1ccc(Cl)cc1)CC2 (stereo not shown) [TCMDC-132038] | 103.4
16 | Cc1ccccc1C1CCN(c2ccc(C(=O)Nc3ccc(F)cc3)cn2)CC1 [TCMDC-134611] | 39.85
17 | c1ccc2[nH]c(-c3ccc(-c4ccc(CN5CCCCC5)cc4)cc3)nc2c1 [TCMDC-133906] | 32.64
18 | C=CCOC(=O)N1CCC(CNCc2ccc(-c3ccc(-c4nc5ccccc5[nH]4)s3)cc2)C1.O=C(O)C(F)(F)F (stereo not shown) [TCMDC-133037] | -14.35
19 | N=C(N)NN=CC(=O)Nc1ccc(C(F)(F)F)cc1 [TCMDC-137560] | 10.99
20 | O=C(c1cc2ccccc2o1)N1CCc2cc3nccc(N4CCN5CCC[C@H]5C4)c3cc21 [TCMDC-140037] | -9.524

Row | SMILES | % Inhibition [%]
21 | O=c1cc(N2CCNCC2)c(Cl)nn1Cc1ccc(NS(=O)(=O)c2ccc(Oc3ccccc3)cc2)cc1 [TCMDC-141701] | 10.25
22 | COc1ccc(CCn2c(=N)c(C(=O)NCc3ccc(C)cc3)cc3c(=O)n4ccccc4nc32)cc1 [TCMDC-124475] | 27.16
23 | CC1(C)CC2CC(C)(CN2C(=O)c2cc(C(C)(C)C)nn2Cc2ccccc2)C1 (stereo not shown) [TCMDC-133777] | -28.49
24 | c1ccc2c(c1)CN(CC1CC1)CC1(CCN(Cc3c[nH]c4cnccc34)CC1)O2 [TCMDC-133375] | -19.67
25 | CN1CCCc2cc(NC(=O)c3cc(-c4ccc(Cl)cc4)cs3)ccc2C1 [TCMDC-134050] | 7.243
26 | CC(C)(C)c1ccc(N2C(N)=NC(N)=NC2(C)C)cc1Cl [TCMDC-137710] | 44.95
27 | CCN1CCC(N(Cc2ccc(-c3ccc(Cl)cc3)cc2)C(=O)Cn2c(CCc3cccc(F)c3F)cc(=O)c3ccccc32)CC1 [TCMDC-141358] | 109.7
28 | CCOC(=O)C1=C(C)NC(C)=C(C(=O)OCC)C1(C(=O)OCc1ccccc1)c1cccc(C(F)(F)F)c1 [TCMDC-132060] | -16.58
29 | CC[C@H]1CN(Cc2ccco2)CC[C@H]1CCCc1ccnc2ccc(O)cc12 [TCMDC-140336] | 6.613
30 | CN(C)CCNc1cc(-c2cccnc2)nc(-c2ccncc2)n1 [TCMDC-125595] | -4.49
31 | COc1cccc(NC(=O)Nc2ccc(Nc3nc(C)cc(N(C)C)n3)cc2)c1 [TCMDC-124959] | 26.66
32 | COc1ccc2nccc([C@@H](O)CN3CCC(NCc4nc5ccccc5s4)CC3)c2c1 [TCMDC-140790] | -20.83
33 | Cc1cccc2nc(-c3cccc(-c4cccc(CNCCN5CCNCC5)c4)c3)[nH]c12 [TCMDC-132873] | 108
34 | COCCNCc1ccc(-c2cccc(CNc3ccc(OC)cc3)c2)cc1 [TCMDC-140484] | -1.116
35 | O=C1COC(c2ccccc2)(c2ccccc2)CN1CC1CCN(Cc2ccc(O)cc2Cl)C1 (stereo not drawn) [TCMDC-136338] | 44.26
36 | c1cc(Nc2nc(-c3ccc(-c4csc(Nc5ccncc5)n4)cc3)cs2)ccn1 [TCMDC-139725] | 127.3
37 | CC(C)(C)c1cc(N=NC(=O)c2ccncc2)cc(C(C)(C)C)c1O [TCMDC-123490] | -20.54
38 | CCNc1cc(C(=O)N[C@@H](Cc2ccccc2)[C@H](O)CNCc2cccc(OC)c2)c(OC)c(N2CCCCS2(=O)=O)c1 [TCMDC-134673] | -8.62
39 | CCOC(=O)c1cn(CC)c2cc(F)c(OC3CC4CCC3(C)C4(C)C)cc2c1=O (stereo not shown) [TCMDC-124161] | -18.01
40 | CC[C@H]1CN2CC[C@@H]1C[C@H]2[C@H](O)c1cc(-c2ccccc2)nc2ccc(O)cc12 [TCMDC-141380] | 89.63
